Reference: PubChem BioAssay (Tox21)
Records with an inconclusive call do not appear. Activity calls are given as the source filed them. Calls follow the shape of the dose curve; as a rule, active = well fitted curve in the direction sought with a large enough effect in the repeat runs; inconclusive = weak or mixed curves; inactive = no such curve, though single readings can be large; an effect the other way counts as inactive or inconclusive.

Columns and labels:
[1] = qHTS RealTime-Glo MT Cell Viability Assay in HepG2 cells - 8 hour (AID 1224873); also: nearly all actives have a fitted effect of over 55% in size
Procedure, shortened: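 HepG2 cells mixed with RealTime-Glo MT reagents (NanoLuc plus cell-permeant prosubstrate) were seeded at 600 cells/well, incubated 5 h at 37 C/5% CO2, then pinned with compounds in DMSO; nonlytic luminescence tracked viability during 40 h treatment.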

[2] = qHTS RealTime-Glo MT Cell Viability Assay in HEK293 cells - 40 hour (AID 1224874); conditions: RealTime-Glo luminescence; max response: active compounds read low; also: nearly all actives have a fitted effect of over 50% in size
Procedure, shortened: (§1)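 Tox21 screen in HEK293 using RealTime-Glo MT chemistry, with cells and reagent co-dispensed. Luminescence proportional to viable cell number was captured at intervals during 40 h compound exposure at 37 C.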

[3] = A CellTox Green Cytotoxicity Assay to monitor cytotoxicity in HEK293 cells - 24 hour (AID 1224875); also: series mostly up to about 77 µM; nearly all actives have a fitted effect of over 45% in size
Procedure, shortened: (§2)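 Seeding of HEK293 cells together with cytotoxicity dye preceded a 5 h incubation at 37 C/5% CO2. Test compounds in DMSO were then added and fluorescence monitored across 40 h.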

[4] = A CellTox Green Cytotoxicity Assay to monitor cytotoxicity in HepG2 cells - 16 hour (AID 1224876); also: nearly all actives have a fitted effect of over 45% in size
Procedure, shortened: (§3)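 Nonlytic assay: viable cells exclude the dye, so fluorescence scales with cell death. HepG2 at 600 cells/well, compounds added after 5 h, signal read across 40 h.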

[5] = qHTS RealTime-Glo MT Cell Viability Assay in HepG2 cells - 32 hour (AID 1224877); also: nearly all actives have a fitted effect of over 55% in size
Procedure, shortened: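 Viability was tracked continuously by NanoLuc luminescence from prosubstrate reduced by living HepG2 cells, at successive time points over 40 h of compound exposure. Cells with reagent were preincubated 5 h at 37 °C before compound addition.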

[6] = A CellTox Green Cytotoxicity Assay to monitor cytotoxicity in HepG2 cells - 24 hour (AID 1224878); also: nearly all actives have a fitted effect of over 45% in size
Procedure, shortened: as §3

[7] = A CellTox Green Cytotoxicity Assay to monitor cytotoxicity in HepG2 cells - 40 hour (AID 1224879); also: nearly all actives have a fitted effect of over 40% in size
Procedure, shortened: as §3

[8] = qHTS RealTime-Glo MT Cell Viability Assay in HEK293 cells - 0 hour (AID 1224880); also: top concentration of the series differs between compounds; nearly all actives have a fitted effect of over 45% in size
Procedure, shortened: as §1

[9] = A CellTox Green Cytotoxicity Assay to monitor cytotoxicity in HEK293 cells - 32 hour (AID 1224881); also: nearly all actives have a fitted effect of over 40% in size
Procedure, shortened: as §2

[10] = A CellTox Green Cytotoxicity Assay to monitor cytotoxicity in HepG2 cells - 0 hour (AID 1224882); also: nearly all actives have a fitted effect of over 35% in size
Procedure, shortened: as §3
% is scaled to controls: 0 for no effect and ±100 for the full control effect.

CC(C)CC(=O)O
inactive: outcome [1] | max response [2] 6.56% | outcome [3] | outcome [4] | outcome [5] | outcome [6] | Potency [7] | Potency [8] | Potency [9] | outcome [10]

CC(=O)Nc1ccc(S(=O)(=O)Cl)cc1
inactive: outcome [1] | max response [2] -6.18% | outcome [3] | outcome [4] | outcome [5] | outcome [6] | Potency [7] | Potency [8] | Potency [9] | outcome [10]

Cc1ccccc1OCC(O)CO (stereo not given)
inactive: outcome [1] | max response [2] 1.4% | outcome [3] | outcome [4] | outcome [5] | outcome [6] | Potency [7] | Potency [8] | Potency [9] | outcome [10]

Cc1ccc(S(=O)(=O)O)c(C)c1
inactive: outcome [1] | max response [2] 3.15% | outcome [3] | outcome [4] | outcome [5] | outcome [6] | Potency [7] | Potency [8] | Potency [9]

CC(C)CCCC(C)(C)O
inactive: outcome [1] | max response [2] -4.36% | outcome [3] | outcome [4] | outcome [5] | outcome [6] | Potency [7] | Potency [8] | Potency [9] | outcome [10]

COP(=O)(OC)OC(c1ccc(Cl)cc1)P(=O)(OC)OC (stereo not given)
inactive: outcome [1] | max response [2] 4.98% | outcome [3] | outcome [4] | outcome [5] | outcome [6] | Potency [7] | Potency [8] | Potency [9] | outcome [10]

Cc1ccc2ccc(Cl)cc2n1
inactive: outcome [1] | max response [2] 6.03% | outcome [3] | outcome [4] | outcome [5] | outcome [6] | Potency [7] | Potency [8] | Potency [9] | outcome [10]

CCO[Si](CCCS)(OCC)OCC
inactive: outcome [1] | max response [2] 16.1% | outcome [3] | outcome [4] | outcome [5] | outcome [6] | Potency [7] | Potency [8] | Potency [9]

CCCCN
inactive: outcome [1] | max response [2] 9.77% | outcome [3] | outcome [4] | outcome [5] | outcome [6] | Potency [7] | Potency [8] | Potency [9] | outcome [10]

CN(C)CCOCCO
inactive: outcome [1] | max response [2] -8.11% | outcome [3] | outcome [4] | outcome [5] | outcome [6] | Potency [7] | Potency [8] | Potency [9]

COC(=O)CCc1ccc(OCC(O)CNC(C)C)cc1 (stereo not given)
inactive: outcome [1] | max response [2] 5.47% | outcome [3] | outcome [4] | outcome [5] | outcome [6] | Potency [7] | Potency [8] | Potency [9] | outcome [10]

NC(CO)C(=O)NNCc1ccc(O)c(O)c1O (stereo not given)
inactive: outcome [1] | max response [2] 2.85% | outcome [3] | outcome [4] | outcome [5] | outcome [6] | Potency [7] | Potency [8] | Potency [9] | outcome [10]

O=S(=O)(O)c1ccc2cc(O)c(S(=O)(=O)O)cc2c1
inactive: outcome [1] | max response [2] -1.21% | outcome [3] | outcome [4] | outcome [5] | outcome [6] | Potency [7] | Potency [8] | Potency [9]

CC(N)C(=O)OC(C)(C)Cc1ccc(Cl)cc1 (stereo not given)
inactive: outcome [1] | max response [2] -11.9% | outcome [3] | outcome [4] | outcome [5] | outcome [6] | Potency [7] | Potency [8] | Potency [9] | outcome [10]

Cc1[nH]cnc1-c1ccc(Cl)cc1
inactive: outcome [1] | max response [2] -3.17% | outcome [3] | outcome [4] | outcome [5] | outcome [6] | Potency [7] | Potency [8] | Potency [9] | outcome [10]

CCCCCCCCCCCCCC
inactive: outcome [1] | max response [2] 3.06% | outcome [3] | outcome [4] | outcome [5] | outcome [6] | Potency [7] | Potency [8] | Potency [9] | outcome [10]

Cc1ccc(C=O)cc1C
inactive: outcome [1] | max response [2] 2.17% | outcome [3] | outcome [4] | outcome [5] | outcome [6] | Potency [7] | Potency [8] | Potency [9] | outcome [10]

O=C(O)C(=O)Cc1ccccc1
inactive: outcome [1] | max response [2] 14.4% | outcome [3] | outcome [4] | outcome [5] | outcome [6] | Potency [7] | Potency [8] | Potency [9] | outcome [10]

c1ccc2c(c1)ccc1c3ccccc3ccc21
inactive: outcome [1] | max response [2] 6.22% | outcome [3] | outcome [4] | outcome [5] | outcome [6] | Potency [7] | Potency [8] | Potency [9] | outcome [10]

CCCCOC(=O)c1ccccc1
inactive: outcome [1] | max response [2] 4.16% | outcome [3] | outcome [4] | outcome [5] | outcome [6] | Potency [7] | Potency [8] | Potency [9] | outcome [10]

Cc1c(I)c(=O)n(-c2ccccc2)n1C
inactive: outcome [1] | max response [2] -1.2% | outcome [3] | outcome [4] | outcome [5] | outcome [6] | Potency [7] | Potency [8] | Potency [9] | outcome [10]

O=S(O)(O)=S
inactive: viability change, negative = cytotoxic [1] 0.222% [at 6.97 µM] | max response [2] 0.994% | activity change [3] -0.341% [at 6.97 µM] | cytotoxicity increase [4] -0.212% [at 6.97 µM] | activity change, negative = cytotoxic [5] 5.2% [at 6.97 µM] | cytotoxicity [6] -1.5% [at 6.97 µM] | cytotoxicity increase [7] -1.37% [at 6.97 µM] | activity change, negative = cytotoxicity [8] 1.11% [at 6.97 µM] | cytotoxicity increase [9] -0.289% [at 6.97 µM] | cytotoxicity [10] 8.46% [at 6.97 µM]

CCCCCCCCCC(C)=O
inactive: outcome [1] | max response [2] 10.3% | outcome [3] | outcome [4] | outcome [5] | outcome [6] | Potency [7] | Potency [8] | outcome [10]
